A selection: hits, their analogues and other compounds. The true share with any hit is near 3.3%.
HNF4A DNA FP = change in binding of human HNF4 alpha to DNA | activity change, % at 10 µM | HNF4a-FITC DNA binding, fluorescence polarization, 1 h | hit rate 0.3% among 360,000 | P41235; in the data active = activity change above about 30%, passing the limit was not always enough
CTSL1 counter = blocks F. hepatica cathepsin L1 in PFM18AAP counter-screen; recombinant F. hepatica cathepsin L1, Z-Leu-Arg-MCA fluorescence; inhibition, % at 5.96 µM; hit rate 0.49% among 300,000; AID 1906;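 active = inhibition above the mean of all tested compounds plus 3 SD, set per screening campaign, cut at about 17% in these data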;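 also: 0% = plate median of test compound wells and 100% = 1 µM Z-Phe-Ala-diazomethylketone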
Rpn11 block = Rpn11 (human) deubiquitinase inhibition. O00487. human 26S proteasome, Ub4-pepOG fluorescence polarization; 20S core pre-blocked with epoxomicin. inhibition, % at 20 µM. hit rate 0.59% among 360,000. AID 588493;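 active = inhibition at 20 µM, scaled to each plate's controls, above about 33%, limit read from the data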
PHOSPHO1 block = PHOSPHO1 (human) inhibition | inhibition, % at 13.3 µM | hit rate 1.1% among 290,000 | AID 1565 | Q8TCT1 | recombinant PHOSPHO1, absorbance phosphatase assay; in the data active = inhibition above about 60%
CendR NRP1 mod = alters CendR peptide binding to human NRP-1; O14786; FAM-RPARPAR peptide binding to NRP-1, fluorescence polarization; inhibition, % at 25 µM; hit rate 0.85% among 360,000; AID 602438;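 active = inhibition or corrected inhibition above about 18%, plus a signal ratio from 0.5 to 1.5, limit read from the data, passing the limit was not always enough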
Target sequence (O14786 whole entry, looked up): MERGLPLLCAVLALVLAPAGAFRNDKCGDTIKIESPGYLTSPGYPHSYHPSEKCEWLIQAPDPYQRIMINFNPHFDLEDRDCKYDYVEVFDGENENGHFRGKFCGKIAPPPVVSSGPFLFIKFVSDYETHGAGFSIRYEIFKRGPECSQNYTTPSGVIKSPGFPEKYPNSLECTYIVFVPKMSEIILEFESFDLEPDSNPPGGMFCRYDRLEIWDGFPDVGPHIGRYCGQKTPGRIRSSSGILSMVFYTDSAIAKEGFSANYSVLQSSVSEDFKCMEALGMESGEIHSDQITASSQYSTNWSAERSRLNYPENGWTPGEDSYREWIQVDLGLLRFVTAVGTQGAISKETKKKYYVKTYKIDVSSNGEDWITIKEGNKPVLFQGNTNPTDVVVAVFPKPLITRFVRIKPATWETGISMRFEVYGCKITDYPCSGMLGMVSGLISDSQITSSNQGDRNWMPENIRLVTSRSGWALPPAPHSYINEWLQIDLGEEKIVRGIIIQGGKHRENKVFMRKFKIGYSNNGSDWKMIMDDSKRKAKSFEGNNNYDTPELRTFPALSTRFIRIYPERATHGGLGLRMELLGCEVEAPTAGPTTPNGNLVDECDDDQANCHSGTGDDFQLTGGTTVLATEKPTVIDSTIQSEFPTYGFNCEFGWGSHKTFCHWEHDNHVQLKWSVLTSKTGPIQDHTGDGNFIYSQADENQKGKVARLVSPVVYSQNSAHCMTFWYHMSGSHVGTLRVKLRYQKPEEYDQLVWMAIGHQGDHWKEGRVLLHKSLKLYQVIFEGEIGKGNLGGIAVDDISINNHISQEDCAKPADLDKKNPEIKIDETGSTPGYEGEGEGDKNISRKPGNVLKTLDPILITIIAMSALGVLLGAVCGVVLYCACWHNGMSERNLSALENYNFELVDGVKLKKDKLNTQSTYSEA
TPT1 inh = blocks Candida albicans tRNA 2'-phosphotransferase | hit rate 0.81% among 300,000 | inhibition, % at 5 µM | recombinant caTPT1, FP RNA substrate dephosphorylation;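 active = inhibition above the mean of all tested compounds plus 3 SD, set per screening campaign, cut at about 24% in these data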;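 also: plate controls were DMSO alone for no effect and ferristatin control at 100 nM for full effect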
caTPT1 confirm = TPT1 (C. albicans) inhibition, confirmation; recombinant caTPT1, fluorescence polarization, RNase T1 coupled; inhibition, % at 5 µM; hit rate 74% among 2,400; shares compounds with TPT1 inh; AID 2149;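 active = inhibition above the primary screen limit, the mean inhibition of all tested compounds plus 3 SD, cut at about 25% in these data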
RNase T1 inh = blocks Aspergillus oryzae RNase T1, a TPT1 counter-screen; shares compounds with TPT1 inh; RNase T1 cleavage, fluorescence polarization, 1536-well; inhibition, % at 5 µM; hit rate 83% among 2,400; AID 2153;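 active = inhibition above the solvent-only control well mean plus 3 SD, limit set per screening run, cut at about 23% in these data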;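 also: plate controls were DMSO wells with enzyme for no effect and wells without RNase T1 for full effect; inhibitors block cleavage so intact labeled substrate keeps polarization high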
Rpn11 confirm = Rpn11 inhibition confirmation, single concentration | inhibition, % at 20 µM | hit rate 29% among 1,900 | purified human 26S proteasome, Ub4-pepOG fluorescence polarization; proteasome pretreated with epoxomicin | shares compounds with Rpn11 block | AID 602318
MMP-2 counter = blocks human MMP-2, flagging nonselective RPN11 hits. AID 602330. inhibition, % at 20 µM. shares compounds with Rpn11 block. hit rate 4% among 1,900. recombinant MMP-2, FRET peptide cleavage fluorescence;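 also: human MMP-2 activated beforehand with APMA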
Thrombin inh = counter-screen for RPN11 inhibitors: inhibition of bovine thrombin; shares compounds with Rpn11 block; inhibition, % at 20 µM; AID 602333; hit rate 13% among 1,900; bovine thrombin cleavage of Ub4-pepOG, fluorescence polarization;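 active = mean inhibition at least 40% at 20 µM, or signal 3 deviations below plate average, so some actives read negative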;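 also: plate controls were thrombin with DMSO for no effect and buffer wells lacking thrombin for full effect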
HNF4a DNA conf = change in binding of human HNF4 alpha to DNA, retest; activity change, % at 12.5 µM; shares compounds with HNF4A DNA FP; hit rate 99% among 210; HNF4A-FITC DNA binding, fluorescence polarization, 1 h; AID 1224897; call rule not given here
An asterisk follows results filed as active; / = no result shown. Rule as the data show it, unless noted: active = inhibition above about 40%; inactive = the rest.

SMILES	HNF4A DNA FP	CTSL1 counter	Rpn11 block	PHOSPHO1 block	CendR NRP1 mod	TPT1 inh	caTPT1 confirm	RNase T1 inh	Rpn11 confirm	MMP-2 counter	Thrombin inh	HNF4a DNA conf
CCOc1ccc(N2C(=O)S/C(=C\c3ccc(O)c(OCC)c3)C2=O)cc1	15	6	47*	12	-20	46*	58*	60*	9	26	-1	/
Nc1cc(N)cc(-c2nc3ccccc3o2)c1	6	2	8	/	-20	0	/	/	/	/	/	/
Cc1cc(SCc2ccc(Cl)cc2Cl)nc(=O)[nH]1	12	-2	52*	30	-35	11	/	/	37	-9	30	/
CC(C)N(C(=O)[C@H]1C[C@H](CC(=O)NCCN2CCOCC2)C(=O)N2CCc3c([nH]c4cc(CCC(=O)N(C)C)ccc34)[C@]12C)C(C)C	5	/	1	/	7	/	/	/	/	/	/	/
OCC[C@H]1C[C@H](O)[C@@H](O)[C@@]2(OCc3ccccc32)O1	0	-2	-10	/	15	0	/	/	/	/	/	/
CN(C)c1ccc(/C=C/C=C2/SC(=S)N(c3ccccc3)C2=O)cc1	57*	2	70*	40	-144	104*	71*	81*	49*	-31	37	/
CC(=NNC(=O)c1ccc(NS(=O)(=O)c2cccs2)cc1)c1ccc(OCC(N)=O)cc1	-4	/	-9	/	-3	/	/	/	/	/	/	/
CCc1nc2ccc(C(=O)NCc3ccccc3OC)cn2c1N(C)Cc1ccc(OC)cc1	2	/	4	/	-7	/	/	/	/	/	/	/
O=C(Nc1nnc(-c2ccc(F)cc2)s1)Nc1ccccc1F	-1	-7	-5	28	4	-4	/	/	/	/	/	/
Cc1ccc(C2CC2c2n[nH]c(=S)n2-c2cccc(C)c2)cc1 (centres undefined)	-5	3	1	-66	17	1	/	/	/	/	/	/
CCN(CC)CCN(C(=O)CCOc1ccccc1)c1nc2ccc(F)cc2s1	0	1	0	-14	1	-1	/	/	/	/	/	/
COc1ccc(/C=C/C(=O)NCC(=O)N/N=C/c2cccnc2)cc1	-2	1	-3	-1	-6	2	/	/	/	/	/	/
Cc1ccc(Cl)cc1NS(=O)(=O)c1ccccc1	-4	/	5	/	-59	/	/	/	/	/	/	/
O=C1c2ccccc2S(=O)(=O)c2cc(N3CCOCC3)ccc21	45*	6	48*	/	-88	34*	35*	46*	44*	25	9	50*
Cc1ccc(C)c(N(CC(=O)N/N=C/c2ccc(-c3ccc([N+](=O)[O-])cc3)o2)S(=O)(=O)c2ccccc2)c1	93*	0	/	37	-101	41*	51*	61*	/	/	/	54*
Cc1nc(NC(=O)c2ccccc2)sc1-c1cc(C(=O)NCCO)nn1Cc1ccccc1	-3	/	/	/	10	/	/	/	/	/	/	/
COc1ccc(C(CNC(=O)Cc2c(F)cccc2Cl)N2CCCCC2)cc1 (centres undefined)	-1	-1	7	-3	-3	0	/	/	/	/	/	/
Cc1sc2nc(CSc3nnc(Cc4cccs4)n3C3CCCCC3)[nH]c(=O)c2c1C	30	5	72*	22	-108	38*	66*	74*	102*	-7	59*	/
O=C(/C=C\Nc1ccc2c(c1)OCO2)c1ccc(Cl)s1	88*	0	36*	10	-183	25*	39*	49*	38	33	-8	61*
NC(=O)CSc1nc2c(sc(=S)n2-c2ccccc2)c(=O)[nH]1	0	/	-5	9	-17	/	/	/	/	/	/	/
CN1C(=O)/C(=C/C=C2/CCCN2C)N(C)C1=S	46*	8	47*	-31	-43	41*	90*	102*	56*	-34	37	82*
O=C(C1=C(O)C(=O)N(CCN2CCOCC2)C1c1ccc(F)cc1)c1cc2ccccc2o1 (centres undefined)	-24	0	6	44	2	0	/	/	/	/	/	/
CCCN1CCc2c(sc(NC(=O)c3ccc(S(=O)(=O)N4CCCC4)cc3)c2C(N)=O)C1	41*	-3	47*	13	-52	120*	132*	132*	22	-7	11	54*
N#Cc1c(-c2ccco2)cc(-c2ccc(F)cc2)nc1N	44*	-1	73*	-7	-101	25*	30*	38*	50*	-2	38	/
CC(=O)c1sc(N/N=C\c2cccc(Br)c2)nc1C	39*	4	/	-1	-102	67*	78*	81*	/	/	/	57*
SMILES	HNF4A DNA FP	CTSL1 counter	Rpn11 block	PHOSPHO1 block	CendR NRP1 mod	TPT1 inh	caTPT1 confirm	RNase T1 inh	Rpn11 confirm	MMP-2 counter	Thrombin inh	HNF4a DNA conf
CC(NC(=O)/C(C#N)=C1\N=C(NC(=O)c2ccco2)c2ccccc21)c1ccccc1 (centres undefined)	74*	-1	26	-6	-61	47*	24	31*	/	/	/	36*
O=[N+]([O-])c1ccc(-c2ccc(/C=N/Nc3nc(N4CCCC4)nc(N4CCCC4)n3)o2)cc1	33*	1	/	28	-55	29*	43*	59*	/	/	/	35*
Cc1c(C(=O)N2CCCCCC2)c(S(=O)(=O)NCc2ccccc2Cl)c(C)n1C	4	-5	-5	32	-3	0	/	/	/	/	/	/
Cc1ccc(-n2nc3c(=O)n(CCCC(=O)NCc4ccc(F)cc4)nc(C)c3c2C)cc1	3	0	-3	38	-5	0	/	/	/	/	/	/
O=Cc1sc(Nc2ccccc2)nc1Cl	37*	8	76*	23	-87	76*	74*	86*	60*	5	30	59*
CCNc1ccc(Br)cc(C(=O)/C=C/c2ccc3c(c2)OCO3)c1=O	-11	-1	71*	24	-166	31*	26*	48*	20	9	1	/
COc1ccccc1Nc1nc(Cl)c(C=O)s1	50*	5	/	24	-138	45*	70*	83*	/	/	/	89*
Cc1[nH]c2ccccc2c1/C=C/C(=O)c1ccncc1	13	2	47*	32	-81	76*	77*	87*	42*	-61	37	/
COc1ccc(OC)c(NC(=O)CCNC(=O)c2ccco2)c1	-1	-3	0	17	-1	0	/	/	/	/	/	/
CCCCn1c(O)c(/C=C2\C=Nc3ccccc32)c(=O)[nH]c1=O	5	0	42*	51	-31	30*	33*	43*	51*	-29	11	/
COc1ccc2c(-c3ccccc3)cc(SCC(N)=O)nc2c1	43*	-8	/	25	-120	35*	39*	50*	/	/	/	49*
Cc1cc(/C=C2\SC(=S)NC2=O)c(C)n1C	44*	1	130*	88*	-172	53*	69*	84*	121*	35	91*	/
Cc1ccc(C23CC4CC(CC(NC(=O)NC(C)(C)CO)(C4)C2)C3)cc1	6	-2	4	13	6	2	/	/	/	/	/	/
